hERG WT inh: inhibitors of human wildtype KCNH2 potassium channel; Q12809; U2OS, BacMam KCNH2, thallium flux FluxOr; active compounds read low; activity change, % at 1.84 µM; actives 0.37% (n = 340,000); AID 720551;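 active = maximum activity change below -70%; inconclusive = maximum activity change between -70% and -50%; inactive = maximum activity change above -50%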
Target sequence (Q12809 whole entry, looked up): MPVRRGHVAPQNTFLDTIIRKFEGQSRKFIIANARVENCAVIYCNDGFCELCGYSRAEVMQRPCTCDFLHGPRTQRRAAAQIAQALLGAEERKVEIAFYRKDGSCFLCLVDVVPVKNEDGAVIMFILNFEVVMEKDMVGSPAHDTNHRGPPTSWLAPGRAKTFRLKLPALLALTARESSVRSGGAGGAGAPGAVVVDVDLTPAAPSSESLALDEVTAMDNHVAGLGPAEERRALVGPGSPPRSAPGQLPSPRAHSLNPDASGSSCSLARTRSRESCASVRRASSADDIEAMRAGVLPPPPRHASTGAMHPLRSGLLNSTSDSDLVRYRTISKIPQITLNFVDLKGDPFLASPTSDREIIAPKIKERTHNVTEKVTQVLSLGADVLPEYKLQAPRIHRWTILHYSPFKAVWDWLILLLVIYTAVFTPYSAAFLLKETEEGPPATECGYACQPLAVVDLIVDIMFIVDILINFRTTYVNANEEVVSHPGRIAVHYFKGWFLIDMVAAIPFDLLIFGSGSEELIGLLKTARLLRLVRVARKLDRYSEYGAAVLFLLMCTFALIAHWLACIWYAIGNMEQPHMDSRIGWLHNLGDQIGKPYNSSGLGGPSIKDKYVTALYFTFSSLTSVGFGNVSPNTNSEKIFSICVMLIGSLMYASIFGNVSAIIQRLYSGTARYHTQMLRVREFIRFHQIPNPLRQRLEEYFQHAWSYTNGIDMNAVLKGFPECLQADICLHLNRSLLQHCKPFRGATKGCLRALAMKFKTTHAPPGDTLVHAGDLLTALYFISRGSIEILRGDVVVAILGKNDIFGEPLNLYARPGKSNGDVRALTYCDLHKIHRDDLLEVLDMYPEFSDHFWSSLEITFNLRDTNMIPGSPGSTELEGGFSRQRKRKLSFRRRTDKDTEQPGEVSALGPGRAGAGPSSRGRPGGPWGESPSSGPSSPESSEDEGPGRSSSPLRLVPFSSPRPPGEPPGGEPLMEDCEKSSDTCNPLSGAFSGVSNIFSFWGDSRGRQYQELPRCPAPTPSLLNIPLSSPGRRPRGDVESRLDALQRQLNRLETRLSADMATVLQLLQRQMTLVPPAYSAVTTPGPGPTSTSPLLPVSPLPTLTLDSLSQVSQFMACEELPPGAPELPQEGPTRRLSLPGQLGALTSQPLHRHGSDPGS
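U2OS cells transduced with wild-type KCNH2 virus are loaded with FluxOr dye for 45 min, and thallium flux is measured in kinetic reads before and after stimulation buffer. Rate constants are normalized to DMSO controls.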
USP1-UAF1 inh: blocks the human USP1/UAF1 deubiquitinase complex; actives 0.23% (n = 390,000); Potency, µM (titrated, usually from 57.1 µM), most hits filed as inhibitors; AID 743255; recombinant USP1/UAF1, Ub-Rhodamine cleavage fluorescence; active = well fitted inhibition curve with a large enough effect; inconclusive = small, poorly fitted or top-dose-only effect; inactive = no such curve, though single readings can be large or run the other way; note: nearly all actives have a fitted effect of over 60% in size
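USP1/UAF1 complex (1 nM) preincubated 15 min at room temperature with compound, then Ub-Rho substrate (150 nM final) added. Kinetic fluorescence at 480/540 nm over 6 reads at 60 s intervals; 50 mM HEPES pH 7.8, 0.5 mM EDTA, 0.1 mg/ml BSA, 1 mM TCEP, 0.01% Tween-20.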
Giardia kill: Giardia lamblia killing; Giardia lamblia trophozoite viability; actives 0.15% (n = 340,000); activity change, % at 7.66 µM, hits read low; AID 540267; in the data active = activity change below about -80%; inconclusive = between about -30% and that limit;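 note: parasites exposed to compound for two days anaerobically before the ATP read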
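Trophozoite viability was measured as ATP-dependent luminescence, read 15-30 min after reagent addition. Before that, parasites at 100 cells/well were exposed to compounds for 48 h, anaerobically, at 37 deg C.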
KCNH2 3.1 block: inhibitors of human KCNH2 3.1 potassium channel isoform; U2OS KCNH2 3.1, thallium flux FluxOr; active compounds read low; activity change, % (tested at about 1.8 µM); actives 0.95% (n = 340,000);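 active = maximum activity change below -70%; inconclusive = maximum activity change from -70% to -50%; inactive = maximum activity change above -50%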;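 note: thallium influx rate constant from kinetic fluorescence after stimulation buffer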
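Virally transduced U2OS (3.1 isoform, 4 h infection in dark at RT) → overnight 37 C → FluxOr + Red40 in HBSS/HEPES, 45 min → stimulation buffer, 2 min kinetic read → rate constant vs DMSO controls.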
FBPA coupling cs: inhibits coupling enzyme system, counter-screen for aldolase hits. actives 0.67% (n = 290,000). coupling enzyme system counterscreen, AmpLite Red fluorescence. activity change, negative = inhibition, % at 58.2 µM, hits read low; in the data active = activity change below about -30%
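First, compound is pin-transferred into glyceraldehyde-3-phosphate coupling-enzyme reagent at 57.5 uM final and held 10 min at RT. Next, substrate, coupling system and AmpLite Red are added. After 20 min RT, fluorescence (525/598 nm) is read.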
Hits are given with their value; – = inactive; ? = inconclusive; · = not tested or not shown. Only some compounds are listed: those with a hit (about 1.7% of all), similar ones and a draw of the others.

SMILES | hERG WT inh | USP1-UAF1 inh | Giardia kill | KCNH2 3.1 block | FBPA coupling cs
O=C(CN1CCN(Cc2ccccc2)CC1)N1CCCCCC1 | – | – | – | -83 | –
COc1ccc(-c2sc3ccc(N4CCOCC4)cc3c2-c2ccc(OC)c(F)c2)cc1 | – | – | – | -86.6 | –
COC(=O)Cc1c(C)c2cc3c(c(C)c2oc1=O)OCN(CCc1ccccc1F)C3 | · | – | · | · | ·
Cc1ccc(-n2c3nc(=O)[nH]c(=O)c-3cc3cc([N+](=O)[O-])ccc32)cc1 | – | – | – | – | -33.9
Cc1ccc(CNC(=O)N2CCC(CN3CCC(C)CC3)CC2)cc1 | · | – | · | · | ·
O=C(Nc1cccc(-c2ccc(N3CCCCC3)nn2)c1)C(F)(F)F | – | – | ? | – | –
CCn1c(=N)c(C(=O)OC)cc2c(=O)n3ccccc3nc21 | · | · | · | · | –
CC1C(=O)N(Cc2ccc([N+](=O)[O-])cc2)c2ccccc2N1C(=O)c1c(F)cccc1F (configuration not stated) | -79.4 | – | – | – | –
CCC(C)n1c(SCc2ccc(C(C)(C)C)cc2)nc2ccsc2c1=O (configuration not stated) | · | – | · | · | ·
COc1ccc(C(=O)CC(=O)c2ccc(C(C)(C)C)cc2)cc1 | – | – | – | – | –
Fc1ccc(NC(=S)NCc2ccc3c(c2)OCO3)cc1 | – | – | – | -71 | –
Cc1ccc(N(Cc2ccccc2)C(=O)c2ccc(F)c(S(=O)(=O)N3CCOCC3)c2)cc1 | – | – | – | -93 | ·
O=C(O)c1ccc2cccc(O)c2n1 | – | – | – | – | –
C=CCC1(O)C(=O)N2C(=C1C(=O)OCC)c1ccc3ccccc3c1CC2(C)C (configuration not stated) | – | – | – | – | –
COc1ccc(NC(=O)CN2C(=O)NC(c3ccccc3)(c3ccccc3)C2=O)cc1 | – | – | – | – | –
O=C(c1cn(CC2CCCCC2)nn1)N1CCN(c2ccc(F)cc2)CC1 | – | – | – | – | ·
Cc1cccc(NC(=O)c2sc(NC(=O)c3ccco3)c(C#N)c2C)c1C | – | – | – | -83 | –
Cc1cc(C)nc(N2CCC(C(=O)NC3CCCc4ccccc43)CC2)n1 (configuration not stated) | – | – | – | – | –
CN1CCN(Cc2c(O)ccc3cc(Br)ccc23)CC1 | – | – | – | – | –
Nc1sc2c(c1C(=O)c1ccc(Cl)cc1)CCCC2 | · | · | · | · | –
CCOc1ccc(Nc2cc(C)c(C#N)c3nc4ccccc4n23)cc1 | · | – | · | · | ·
CN(C)c1ccc(-c2ccc(C3C4C=CCCC4(C)C(=O)N3Cc3ccccc3)c(F)c2)cc1 (configuration not stated) | · | · | – | · | –
COc1cc(/C=N/Nc2nncn2N)ccc1OCc1c(C)no[n+]1[O-] | – | ? | – | – | -38
O=C(Nc1nc(-c2ccccn2)cs1)c1ccc([N+](=O)[O-])o1 | – | – | ? | – | –
CCOc1ccccc1OCCN1CCC(Cc2ccccc2)CC1 | – | – | – | ? | –
SMILES | hERG WT inh | USP1-UAF1 inh | Giardia kill | KCNH2 3.1 block | FBPA coupling cs
COc1ccc(CN2C(=O)C(C)N(C(=O)c3c(F)cccc3F)c3ccccc32)cc1 (configuration not stated) | – | – | – | – | –
CCCN1C(=O)S/C(=C\c2ccc(N3CCOCC3)cc2C)C1=O | · | · | · | · | –
COC1=CC(=O)C(C(=O)c2ccccc2)=CC1=O | · | · | · | · | -67
Cc1ccc(C(=O)N/C(=C\c2ccc(F)cc2)C(=O)NCc2ccncc2)cc1 | – | – | – | -90 | –
CCOc1ccc2nc(N(CCN(C)C)C(=O)/C=C/c3cccs3)sc2c1 | – | – | – | – | –
CC(=O)Nc1ccc(S(=O)(=O)NC2=C(N3CCN(c4ccc(F)cc4)CC3)C(=O)c3ccccc3C2=O)cc1 | – | ? | – | – | -56
Cc1cc([N+](=O)[O-])c2ccccc2c1NS(=O)(=O)c1ccccc1 | – | ? | – | – | ·

Screening data deposited in PubChem BioAssay by National Center for Advancing Translational Sciences (NCATS).
